# Laboratory results taken from PubChem BioAssay (EPA / NIEHS).
# Values joined by “and” are separate entries in the source; they are usually repeats but may differ in a detail not shown here. Identical values can stand only once. Some compounds were tested as several samples or in several runs, with calls that do not always agree. Active and inactive are the calls of the source. Rule for the calls: active = hit-call score of the fitted dose curve at least 0.9, where 1 is the maximum; inactive = score below 0.9.
# Assay: BSK_3C_TissueFactor: BioMAP Diversity Plus: 3C Assay for Tissue Factor Biomarker Activity (AID 2282997)
# Settings: BioMAP 3C HUVEC, tissue factor biomarker readout; actives raise or lower the signal
# Experimental: BSK_3C is a cell-based, multiplexed-readout assay that uses umbilical vein endothelium, a human vascular primary cell, with measurements taken at 24 hours after chemical dosing in a 96-well plate.BSK_3C_TissueFactor is an assay component measured in the BSK_3C assay. It measures Tissue Factor antibody related to regulation of gene expression using ELISA technology.Data from the assay component BSK_3C_TissueFactor was analyzed into 1 assay endpoint. This assay endpoint, BSK_3C_TissueFactor, was analyzed with bidirectional fitting relative to DMSO as the negative control and baseline of activity. Using a type of binding reporter, gain or loss-of-signal activity can be used to understand changes in the signaling as they relate to the gene F3. Furthermore, this assay endpoint can be referred to as a primary readout, because this assay has produced multiple assay endpoints where this one serves a signaling function. To generalize the intended target to other relatable targets, this assay endpoint is annotated to the cytokine intended target family, where the subfamily is coagulation factor.
# The levels of cell surface (or secreted, indicated by the prefix "s") biomarker endpoints were measured by ELISA. Overt cytotoxicity to cells in confluent adherent cultures (all systems other than the BT system) was assessed by measuring total protein levels using sulforhodamine B (SRB) staining in parallel cultures at the time of biomarker measurements, indicated as SRB endpoints. For proliferation assays for adherent cell types, individual cell types are cultured at sub-confluence and relative cell numbers quantified by SRB staining at time points optimized for each system (48 h: 3C and CASM3C systems; 72 h: BT and HDF3CGF systems; 96 h: SAg system). SRB was performed by staining cells with 0.1% SRB after fixation with 10% TCA and reading wells at 560 nm.Viability and proliferation of PBMC (T cells) was quantified by Alamar Blue reduction for the SAg and BT systems. For PBMC viability (referred to as PBMC Cytotoxicity within the assay endpoint names), cells were plated (75,000/well in a 96-well plate) and then chemical samples added for 1 h before addition of activators, SEB and TSST-1 (20 ng/mL final concentration each). Cells were incubated for 90 h. Then, Alamar Blue (20 uL/well) (Invitrogen, Cat DAL1100) was added for 6 h, and the plates were read with a fluorescence microplate reader at 546/580 nm (excitation/emission). For PBMC proliferation, cells were plated and activated as above but incubated for only 16 h prior to addition of Alamar Blue. Plates were read after 6 h.
Structure (SMILES),outcome,AC50
CCOC(=O)C1=NN(c2ccc(Cl)cc2Cl)C(C)(C(=O)OCC)C1 (stereo not given),inactive,
CC1=CC=C(C(C)C)CC1,inactive,
c1ccc2c(c1)[nH]c1ccccc12,inactive,
CCN1CN(CC)CN(CC)C1,inactive,
CC(C)CCCCCOC(=O)CS,inactive,
O=C(O)C(F)(F)C(F)(F)C(F)(F)C(F)(F)C(=O)O,inactive,
O=C(Oc1ccccc1)c1ccccc1C(=O)Oc1ccccc1,inactive,
CC1(C)CC(O)CC(C)(C)N1[O],inactive,
Cc1c(O)cccc1O,inactive,
Nc1nc(N)nc(-c2ccccc2)n1,inactive,
Cc1ccc([N+](=O)[O-])cc1N,inactive,
Oc1ccccc1Cc1ccccc1O,inactive,
CCC1(C)C(=O)N(Cl)C(=O)N1Cl (stereo not given),inactive,
Fc1ccc(Br)cc1,inactive,
Oc1c(Cl)cc(Cl)c(Cl)c1Cl,,23.8 µM (active)
CCCCCCCCC(CO)CCCCCC (stereo not given),inactive,
C=CC(=O)OCCCCCCCC(C)C,,20 µM (active)
CCCCCCCCCCCC(C)=O,,25.4 µM (active)
CC=C(C)C(C)=O,inactive,
CC/C=C\C/C=C\C/C=C\CCCCCCCC(=O)OC,,13.5 µM (active)

Structure (SMILES),outcome,AC50
Nc1cccc(N)n1,inactive,
COc1ccc(C(=O)/C(Br)=C\C(=O)O)cc1,,11.9 µM (active) and 10.2 µM (active)
CCCCCCC=O,inactive,
CC(CCC(=O)O)(c1ccc(O)cc1)c1ccc(O)cc1,inactive,
CC(Cl)COP(=O)(OCC(C)Cl)OCC(C)Cl (stereo not given),inactive,
c1ccc(Nc2cccc3ccccc23)cc1,,36.1 µM (active) and 34.1 µM (active)
CCCCCC1=CCCC1=O,inactive,
O=C1CCCCCCCCCCCN1,inactive,
C=CCCCCCCCCC=O,inactive,
C[N+](C)(C)CCCNS(=O)(=O)C(F)(F)C(F)(F)C(F)(F)C(F)(F)C(F)(F)C(F)(F)C(F)(F)C(F)(F)F,inactive,41.3 µM (active)
COC(OC)(C(=O)c1ccccc1)c1ccccc1,inactive,
CCNc1nc(NC(C)(C)C)nc(OC)n1,inactive,
O=C1CCCCCCCCCCC1,inactive,
C1CNCCN1,inactive,
COc1ccc(C(=O)c2ccccc2)c(O)c1,inactive,
C=CC(=O)NC(C)(C)C,inactive,
O=C(Cl)c1c(Cl)c(Cl)c(C(=O)Cl)c(Cl)c1Cl,inactive,
CC(c1cc(C(C)(C)C)cc(C(C)(C)C)c1O)c1cc(C(C)(C)C)cc(C(C)(C)C)c1O,,0.464 µM (active)
CC/C=C\CCOC(=O)c1ccccc1O,,25.4 µM (active)
